Hit rate of the full screen: of about 16,000 compounds, about 2,600 (16%) were called active. Another 20% or so got no clear call; they are omitted. Calls come from the whole dose curve; as a rule, active = well fitted curve in the direction sought with a large enough effect; inconclusive = small, poorly fitted or top-dose-only effect, or effect the other way; inactive = no such curve, though single readings can be large or run the other way. The list is a sample of the results.
% is set by controls: 0 for no effect and ±100 for the full control effect.

Chain of Cytochrome P450 2D6 (Homo sapiens) (P10635 whole entry, looked up): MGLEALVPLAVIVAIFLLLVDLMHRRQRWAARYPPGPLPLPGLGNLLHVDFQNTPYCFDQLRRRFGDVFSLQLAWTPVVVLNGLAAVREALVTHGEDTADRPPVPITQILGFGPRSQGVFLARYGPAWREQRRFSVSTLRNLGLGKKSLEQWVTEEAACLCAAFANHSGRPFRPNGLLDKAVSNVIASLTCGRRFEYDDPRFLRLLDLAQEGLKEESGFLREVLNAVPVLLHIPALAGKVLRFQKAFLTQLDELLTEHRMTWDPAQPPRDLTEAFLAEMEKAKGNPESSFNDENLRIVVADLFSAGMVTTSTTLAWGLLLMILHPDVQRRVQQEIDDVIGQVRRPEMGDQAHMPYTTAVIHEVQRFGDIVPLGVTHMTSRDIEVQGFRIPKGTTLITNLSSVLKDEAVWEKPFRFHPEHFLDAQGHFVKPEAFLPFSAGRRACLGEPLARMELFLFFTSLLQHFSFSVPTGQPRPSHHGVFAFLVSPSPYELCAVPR

This test has as its target Cytochrome P450 2D6 (Homo sapiens) (UniProt P10635). Description: Cytochrome panel assay with activity outcomes. The note with it: recombinant CYP, pro-luciferin dealkylation, luminescence, p450-cyp2d6; series mostly up to 57.1 µM.
`O=C(c1ccncc1)N1CCC2(CCCN(Cc3ccccc3)C2)CC1`: the AC50 result was “inactive”.

Take `Cc1cccc(C(=O)NC(=S)N2CCN(C)CC2)c1`: the AC50 result is “inactive”.

For `Cc1nc2cc(NC(=O)CSc3nc4c(C)cccc4cc3C#N)ccc2s1`, the AC50 result was “inactive”.

For the molecule `Cn1cc(-c2nc3cncnc3n(Cc3ccccc3Cl)c2=O)c2ccccc21`, the AC50 result is “inactive”.

`CCOC(=O)C1=C(O)C(Nc2nccs2)(C(F)(F)F)N=C1C` (configuration not stated): the AC50 entry is “inactive”.

In the case of `CC(=O)Nc1c2c3c(cccc3n(C)c1=O)C(=O)c1ccccc1-2`, the AC50 entry was “inactive”.

`CCC(C)NS(=O)(=O)c1ccc(OCC(=O)NCC2CCCO2)cc1` (configuration not stated): the AC50 result is “inactive”.

As to `COc1ccc(Oc2ncc3nc(-c4cccs4)c(=O)n(Cc4cccc(OC)c4)c3n2)cc1`, the AC50 entry was “inactive”.

Turning to `FC(F)(F)c1cc(CN2CC3(CCNCC3)C2)cc(C(F)(F)F)c1`, the AC50 result was “inactive”.

As for `COc1cc2c(cc1NC(=O)c1cc(-c3cccnc3)nc3ccc(C)cc13)oc1ccccc12`, the AC50 result was “inactive”.

Regarding `N=c1ccn2c(n1)O[C@@H]1[C@@H](O)[C@H](CO)O[C@H]12`, the AC50 entry was “inactive”.

Take `CN(C)c1ncc2nc(-c3ccccc3)c(=O)n(CCC#N)c2n1`: the AC50 was 1 µM (active).

Turning to `Cc1ccc(S(=O)(=O)CCCS(=O)(=O)c2ccc(C)cc2)cc1`, the AC50 result is “inactive”.

On to `O=C1c2ccccc2C(=O)N1CC1c2ccccc2CCN1S(=O)(=O)c1ccccc1` (configuration not stated), for which the AC50 entry was “inactive”.

In the case of `COc1cc(OC)cc(C(=O)Nc2ccccc2C(=O)N2CCCC2)c1`, the AC50 entry was “inactive”.

Regarding `CCc1c(C)nc2ccc(Br)cc2c1Cl`, the AC50 is 12.6 µM (active).

For `Cc1c(Br)c([N+](=O)[O-])nn1CC(=O)NCc1ccccn1`, the AC50 result is “inactive”.

For `Cc1ccc(NC(=O)C2CC(=O)n3c(nc4ccccc43)N2)cc1` (configuration not stated), the AC50 result was “inactive”.

For `CCCCCCCNS(=O)(=O)c1cccc2c(Cl)cccc12`, the AC50 result was “inactive”.

Regarding `COc1ccc(-c2nc3cnc(OC)nc3n(C)c2=O)cc1`, the AC50 result was “inactive”.

Turning to `COCCNC(=O)c1cn(Cc2c(F)cccc2Cl)nn1`, the AC50 result was “inactive”.

On to `CCCCCNCc1cccc(Br)c1`, for which the AC50 is 2 µM (active).

In the case of `O=C(Nc1ccc2ccccc2c1)c1onc2c1CCCC2`, the AC50 result was “inactive”.

Consider `CCn1c(CCNC(=O)c2ccccc2Cl)n[nH]c1=S`, for which the AC50 entry is “inactive”.

As for `Cc1ccc(NC(=O)CCc2c(C)nc3ncnn3c2C)nc1`, the AC50 entry was “inactive”.

In the case of `CCNc1ncc2nc(-c3ccc(Cl)cc3)c(=O)n(C3CC3)c2n1`, the AC50 entry is “inactive”.

`C[C@]1(O)CC[C@H]2[C@H]3CC=C4N5CCN=C5CC[C@@]4(C)[C@H]3CC[C@@]21C`: the activity, negative = inhibition was -4.3% [at 11.4 µM] (inactive).

Turning to `COc1nnc(OC)c2ccccc12`, the AC50 entry was “inactive”.

For the molecule `Cc1ccc(S(=O)(=O)Nc2ccccc2C=O)cc1`, the activity, negative = inhibition was -1.56% [at 11.4 µM] (inactive).

For the molecule `Cc1cc(NC(=O)CSc2nc3ccsc3c(=O)n2CCCCC(=O)O)no1`, the AC50 result was “inactive”.

For the molecule `COCCCN=CC1=C(O)CC(C)(C)CC1=O`, the AC50 entry was “inactive”.

Turning to `NC(N)=NNC(=O)C(=O)O`, the activity, negative = inhibition is 7.44% [at 11.4 µM] (inactive).

Turning to `CCN(CC(=O)NCc1cccs1)S(=O)(=O)c1ccc(C(C)C)cc1`, the AC50 was 3.55 µM (active).

With `C[C@@H](C(=O)O)[C@H]1C[C@]1(C)[C@H](NC(=O)OCc1ccccc1)c1ccccc1`, the AC50 entry is “inactive”.

As to `COC(=O)C(C)Sc1ccc2nnc(-c3ccc(F)cc3)n2n1` (configuration not stated), the AC50 result was “inactive”.

Consider `c1nc(NCCc2cnc[nH]2)c2[nH]cnc2n1`, for which the activity, negative = inhibition was -17.7% [at 11.4 µM] (inactive).

In the case of `COc1ccc(NC(=O)N2CC3(CCN(S(C)(=O)=O)CC3)C2)cc1`, the AC50 entry is “inactive”.

Turning to `COc1cc(/C=C2/C(=N)N3OC(C)=CC3=NC2=O)ccc1OCCOc1ccc(C)cc1`, the AC50 entry is “inactive”.

As to `CNc1cc(-c2ccccc2CN(C)C)ncn1`, the AC50 is 0.631 µM (active).

With `C/C(=N\N1CCN(C2c3ccccc3-c3ccccc32)CC1)c1cccnc1`, the AC50 was 2 µM (active).

For the molecule `CCC(C)C1NC(=S)N(C2CCCCC2)C1=O` (configuration not stated), the AC50 result was “inactive”.

With `Cc1c(Cl)c([N+](=O)[O-])nn1CC(=O)Nc1c(C)n(C)n(-c2ccccc2)c1=O`, the AC50 entry is “inactive”.

For `Cc1ccc(-c2nc3ccccc3o2)cc1NC(=O)Cc1cccs1`, the AC50 entry was “inactive”.

As to `COc1ccc(CCn2c(=N)c(C(=O)NCc3ccco3)cc3c(=O)n4ccccc4nc32)cc1`, the AC50 was 1.12 µM (active).

For the molecule `CC(=O)N1CCC2(CC1)CN(c1ccncc1)C2`, the AC50 result was “inactive”.

On to `O=C(O)CCC(=O)N1CCc2cc(S(=O)(=O)NCc3cccs3)ccc21`, for which the AC50 entry was “inactive”.

As for `O=S(=O)(c1ccccc1)N1CCC2(CCN(c3ncccn3)CC2)CC1`, the AC50 entry was “inactive”.

Take `NC(=O)c1ccc(-c2ncc(-c3ccccc3)o2)cc1`: the AC50 entry is “inactive”.

As to `CC(=O)c1cc(CC=C(C)C)c(O)cc1O`, the AC50 is 14.1 µM (active).

For `Cc1cccc(C(=O)NNC(=O)C2CCCO2)c1` (configuration not stated), the AC50 result was “inactive”.

`C/C(=N/NC(=O)c1ccc(C)s1)c1cccc(NC(=O)COc2ccc(Cl)cc2C)c1`: the AC50 entry is “inactive”.

As for `COc1ccc(OC)c(NC(=O)CSCc2cnn(-c3ccccc3)c2-n2cccc2)c1`, the AC50 entry was “inactive”.

`COc1ccc([N+](=O)[O-])cc1COc1ccc2c(-c3ccccc3)cc(=O)oc2c1`: the AC50 result was “inactive”.

On to `O=C(Nc1cccc(C(F)(F)F)c1)c1n[nH]c(Cn2cncn2)n1`, for which the AC50 result is “inactive”.

As for `Cc1c(-c2ccc(F)cc2)nc(N)c(C#N)c1-c1cccs1`, the AC50 result was “inactive”.

On to `CC(C)n1c(N2CCN(C(=O)Nc3ccccc3)CC2)nc2ccccc21`, for which the AC50 entry is “inactive”.

Regarding `CC(C)(C)CNC(CO)C12CC3CC(CC(C3)C1)C2` (configuration not stated), the AC50 was 10 µM (active).

As for `O=c1cnc2cnc(Nc3ccccc3)nc2n1C1CC1`, the AC50 entry was “inactive”.

Regarding `CCCCNC(=O)NC1C(NC(=O)NCCCC)N(C)C(=O)N1C` (configuration not stated), the AC50 entry was “inactive”.

Take `CC(NC(=O)CCSc1nc(-c2ccc3c(c2)OCO3)cc(C(F)(F)F)n1)c1ccccc1` (configuration not stated): the AC50 was 1 µM (active).

Regarding `COc1ccc(-n2c(=O)c(-c3ccc(F)cc3)nc3cnc(N4CCOCC4)nc32)cc1`, the AC50 result was “inactive”.

For the molecule `COc1ccc(C(=O)CN2C(=O)NC(C)(c3ccccc3)C2=O)cc1OC` (configuration not stated), the AC50 entry is “inactive”.

On to `CCn1c(SCC(=O)c2ccc(OC)cc2)nnc1C1CC1`, for which the AC50 is 14.1 µM (active).

In the case of `CCCCCC(=O)Nc1cc2[nH]c(=O)cc(COC)c2cc1C`, the AC50 result was “inactive”.

As for `O=C(NC[C@@H](O)CO)c1c(I)c(C(=O)NC[C@@H](O)CO)c(I)c(N(CCO)C(=O)CO)c1I`, the activity, negative = inhibition was 6.36% [at 25.6 µM] (inactive).

With `CCOC(=O)Cn1nnc2c(sc3nc4c(c(-c5ccc(Cl)cc5)c32)CCC4)c1=O`, the AC50 entry was “inactive”.

On to `CCNc1ncc2nc(CCc3ccccc3)c(=O)n(Cc3ccc(F)cc3)c2n1`, for which the AC50 result is “inactive”.

Regarding `N/N=C1/CC(=O)NC(=O)N1`, the activity, negative = inhibition was -6.83% [at 11.4 µM] (inactive).

As to `Cc1[nH]n2c(=O)c(C#N)c(-c3ccccc3)nc2c1-c1ccccc1`, the AC50 entry was “inactive”.

For the molecule `CCCN(CCC)C(=O)[C@@H](CCC(=O)O)NC(=O)c1ccccc1`, the AC50 result is “inactive”.

Turning to `O=C(NCc1ccccn1)C1CC(c2ccc(Cl)c(Cl)c2)=NO1` (configuration not stated), the AC50 entry was “inactive”.

For the molecule `CCCSc1nc(NCc2ccco2)c2c3c(sc2n1)COC(C)(C)C3`, the AC50 is 14.1 µM (active).

For `CO/N=C(\C(=O)N[C@@H]1C(=O)N2C(C(=O)[O-])=C(C[N+]3(C)CCCC3)CS[C@@H]12)c1csc(N)n1`, the AC50 entry was “inactive”.

Regarding `CCN(CC)CCNc1ccc(CO)c2sc3ccccc3c(=O)c12`, the AC50 was 5.01 µM (active).

Turning to `C[N+]1(C)CCc2cc(O)c(O)cc2[C@H]1Cc1ccc(O)c(O)c1`, the activity, negative = inhibition was -2.15% [at 11.4 µM] (inactive).

In the case of `O=C(Nc1cccc(C(=O)Nc2ccc(S(=O)(=O)O)c3cc(S(=O)(=O)O)cc(S(=O)(=O)O)c23)c1)Nc1cccc(C(=O)Nc2ccc(S(=O)(=O)O)c3cc(S(=O)(=O)O)cc(S(=O)(=O)O)c23)c1`, the AC50 result is “inactive”.

Regarding `CSc1nc(C2CC2)cc(-c2cccs2)c1C#N`, the AC50 entry was “inactive”.

Consider `Cc1ccc(C)c(Nc2nc3nonc3nc2N2CCOCC2)c1`, for which the AC50 entry was “inactive”.

For `Cc1ccc(C)c(-c2cc(C(=O)Nc3nccs3)c3ccccc3n2)c1`, the AC50 result is “inactive”.

Take `COc1ncc2nc(CCc3ccccc3)c(=O)n(-c3ccccc3)c2n1`: the AC50 result is “inactive”.

Consider `O=C(O)c1cc(S(=O)(=O)NCC2CCCO2)ccc1Cl` (configuration not stated), for which the AC50 result was “inactive”.

As to `CC(C)=C1C(=O)NN(c2ccc(F)c(Cl)c2)C1=O`, the AC50 entry was “inactive”.

In the case of `Cc1nc2c(O)cccc2c(=O)[nH]1`, the AC50 is 12.6 µM (active).

On to `COC(=O)c1ccc(Oc2nc(N(C)C)nc(N3CCOCC3)n2)cc1`, for which the AC50 entry is “inactive”.

Turning to `Cc1ccc(-c2ccc(/C=N/N3C(=O)C4C5C=CC(C6CC56)C4C3=O)o2)c([N+](=O)[O-])c1` (configuration not stated), the AC50 entry is “inactive”.

As for `FC(F)(F)c1cc(-c2ccco2)nc(NCCc2ccccc2)n1`, the AC50 was 5.01 µM (active).

For `O=C(NNC(=S)Nc1ccccc1)C1CC1`, the AC50 result is “inactive”.

As for `COc1ccc(/C(C)=N/NC(=O)c2ccc(N(C)C)cc2)cc1`, the AC50 entry was “inactive”.

With `COc1ccc(-n2c(=O)c(-c3cc(F)cc(F)c3)nc3cncnc32)cc1`, the AC50 result is “inactive”.

In the case of `O=c1[nH][nH]c(C(F)(F)F)c1C=Nc1cccc(Cl)c1`, the AC50 result was “inactive”.

Consider `CCNc1ncc2nc(CCc3ccccc3)c(=O)n(C)c2n1`, for which the AC50 was 1.58 µM (active).

As to `O=C(c1ccccc1-c1nc(-c2ccccc2)no1)N1CCOCC1`, the AC50 result is “inactive”.

`O=C1c2ccccc2C(=O)N1C[C@]1(C(=O)O)NCCS1(=O)=O`: the activity, negative = inhibition is 7.33% [at 11.4 µM] (inactive).

In the case of `O=C(Cn1c(SCC(=O)N2CCc3ccccc3C2)nc2ccccc21)NC1CCCC1`, the AC50 is 25.1 µM (active).

For `O=C(c1ccc(-c2nnc(Nc3ccccc3)c3ccccc23)cc1)N1C[C@H]2C[C@H](C1)c1cccc(=O)n1C2`, the AC50 entry is “inactive”.

Take `O=C(NC(NCc1ccccc1)C(Cl)(Cl)Cl)c1cccnc1` (configuration not stated): the AC50 result is “inactive”.

Turning to `COC(=O)[C@H]1C[C@@H]1[C@H](NC(=O)c1cccnc1)c1ccccc1`, the AC50 result was “inactive”.

As to `COc1ccc(NC(C)=O)cc1NC(=O)CN1CCN(CC(=O)Nc2ccccc2Cl)CC1`, the AC50 result was “inactive”.

Consider `CC(=O)NN1C(=O)c2ccc(Oc3ccc([N+](=O)[O-])cc3)cc2C1=O`, for which the AC50 result was “inactive”.

For the molecule `COc1ccc(OCCNS(=O)(=O)c2ccc3oc4ccccc4c3c2)cc1`, the AC50 entry is “inactive”.

Consider `CNc1cc(CS(=O)c2ccccc2)nc(-c2ccccc2)n1` (configuration not stated), for which the AC50 result was “inactive”.

Regarding `COc1cccc(Nc2ncc3nc(-c4cn(C)c5ccccc45)c(=O)n(CCC#N)c3n2)c1`, the AC50 result is “inactive”.
